This is an account of results in PubChem BioAssay AID1529 (NMMLSC, 2009).

In all, about 290,000 compounds went through this assay and about 4,200 (1.4%) were called active.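 Rule for the calls: active = binding response more than 3 SD above or below the average of its plate-row segment, actives on both sides; inconclusive = wells at one plate position flagged as instrument error; inactive = the rest.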 The list comes from a sample in which actives are over-represented; it also holds similar structures and randomly drawn compounds.

For this test, the target named is Mitogen-activated protein kinase kinase kinase 3 (Homo sapiens) (UniProt Q99759). The test is described as follows: compounds raising or lowering MEK5 association with MEKK3 PB1 – biochemical, wildtype MEKK3, multiplex bead flow cytometry, Alexa488-MEK5, primary screen (AID 1529).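 Note: Alexa488 bead fluorescence after subtracting the streptavidin-only scavenger bead signal.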 Conditions: bead-based flow cytometry, Alexa488-MEK5 binding to MEKK3; at 10 µM; actives lie on both sides; 0 = blocked by unlabeled MEK5, 100 = vehicle. A general note: In flow cytometry, cells or beads pass a laser one at a time.
Chain of Mitogen-activated protein kinase kinase kinase 3 (Homo sapiens) (Q99759 whole entry, looked up): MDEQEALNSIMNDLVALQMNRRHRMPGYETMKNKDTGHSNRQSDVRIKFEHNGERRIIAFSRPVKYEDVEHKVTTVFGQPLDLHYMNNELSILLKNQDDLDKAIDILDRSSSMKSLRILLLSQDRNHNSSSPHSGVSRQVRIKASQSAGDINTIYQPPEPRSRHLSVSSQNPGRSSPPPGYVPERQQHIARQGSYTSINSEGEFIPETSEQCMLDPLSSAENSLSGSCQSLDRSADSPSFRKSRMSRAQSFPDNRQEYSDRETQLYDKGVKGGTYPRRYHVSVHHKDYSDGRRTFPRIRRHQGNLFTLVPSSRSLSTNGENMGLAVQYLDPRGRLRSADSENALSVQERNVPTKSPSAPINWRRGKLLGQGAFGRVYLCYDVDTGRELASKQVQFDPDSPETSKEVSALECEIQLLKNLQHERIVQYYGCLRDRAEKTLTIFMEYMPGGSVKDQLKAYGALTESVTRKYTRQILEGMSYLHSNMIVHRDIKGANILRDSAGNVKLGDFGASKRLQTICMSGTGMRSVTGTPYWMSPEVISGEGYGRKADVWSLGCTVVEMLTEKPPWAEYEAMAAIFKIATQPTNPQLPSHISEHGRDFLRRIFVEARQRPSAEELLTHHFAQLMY
In the case of `CCCc1cc(=S)n2c([nH]c3ccccc32)c1C#N`, the binding response (% of control) was 1% [inhibitor] (active).

`COCCNc1ccc(-c2n[nH]c(=O)c3ccccc23)cc1[N+](=O)[O-]`: the binding response (% of control) was 103% (inactive).

As to `O=C(COc1ccccc1Cl)Nc1ccc(C(=O)c2ccc(C(=O)O)cc2)cc1`, the binding response (% of control) was 104% (inactive).

Regarding `COc1cccc(/C=N\NC(=O)C2=NNC(=O)C2C)c1O` (configuration not stated), the binding response (% of control) is 128% (active).

Take `COc1ccc(-c2noc(COc3ccc(Cl)c(C)c3)n2)cc1`: the binding response (% of control) is 102% (inactive).

With `OCCNc1nc(Nc2ccc(Cl)c(Cl)c2)nc2ccccc12`, the binding response (% of control) was 111% (inactive).

For the molecule `COc1ccc(-c2[nH]ncc2CN(C)Cc2cc(C)[nH]n2)c(F)c1`, the binding response (% of control) is 102% (inactive).

Consider `COc1ccc(S(=O)(=O)NC(C)C(=O)NCc2ccncc2)cc1Cl` (configuration not stated), for which the binding response (% of control) is 99% (inactive).

Regarding `Cc1ccc(C(=O)N/C(=C/c2cccnc2)C(=O)O)cc1`, the binding response (% of control) was 95% (inactive).

As to `Cc1cn(COC/C=C/c2ccccc2)c(=O)[nH]c1=O`, the binding response (% of control) was -2% [inhibitor] (active).

Turning to `FC(F)(F)c1nnc2c3ccccc3c(Cl)nn12`, the binding response (% of control) was 107% (inactive).

With `COc1ccccc1/C=C1\SC(=O)N(CCC(=O)N(C)C2CCS(=O)(=O)C2)C1=O` (configuration not stated), the binding response (% of control) was 98% (inactive).

Take `Clc1ccc(-n2nnnc2-c2cnc(-c3ccccn3)nc2-c2cccs2)cc1`: the binding response (% of control) is 100% (inactive).

Turning to `O=S(=O)(c1cccc(Cn2nnc(-c3ccc(F)cc3)n2)c1)N1CCOCC1`, the binding response (% of control) is 103% (inactive).

On to `CC1(C)Cc2cccc(OCC(N)=O)c2O1`, for which the binding response (% of control) is 100% (inactive).

Regarding `CC(=O)Nc1ccc(C(=O)Nc2nc(-c3cc(C)n(Cc4ccccc4)c3C)cs2)cc1`, the binding response (% of control) was 131% (active).

For the molecule `COc1ccc(N(CC(=O)NC(C)(C)C)C(=O)c2ccco2)cc1`, the binding response (% of control) is 98% (inactive).

`CN(c1ccccc1)c1ccc(/C=c2\s/c(=C(/C#N)C(=O)C(C)(C)C)n(Cc3ccco3)c2=O)cc1`: the binding response (% of control) was 47% [inhibitor] (active).

Turning to `CC(C)Oc1ccc(CCC(=O)NNC(=S)NCc2ccccc2)cc1`, the binding response (% of control) is 95% (inactive).

In the case of `COC(C[C@@H]1O[C@@H]1C(=O)[C@@H](C)OCc1ccccc1)OC`, the binding response (% of control) was 102% (inactive).

Take `CC(C)CNS(=O)(=O)c1ccc(CCC(=O)NCc2ccc(Cl)cc2)cc1`: the binding response (% of control) was 96% (inactive).

Regarding `O=C1N[C@H](Cc2ccccc2)C(=O)N[C@H]1Cc1cn(S(=O)(=O)c2ccccc2)c2ccccc12`, the binding response (% of control) is 106% (inactive).

Turning to `O=C(Nc1ccc(Cl)cc1)Nc1ccc(C(=O)N2CCOCC2)cc1`, the binding response (% of control) was 103% (inactive).

For `CC1(C)OC(=O)N2CCc3ccccc3C21C` (configuration not stated), the binding response (% of control) is 129% (active).

In the case of `Cc1cccc(/C=N/NC(=O)CNc2cccc3ccccc23)n1`, the binding response (% of control) was 144% (active).

In the case of `CC(C)CC(=O)NC(=S)Nc1ccc(F)cc1F`, the binding response (% of control) was 117% (inactive).

With `Cc1csc(NC(=O)CSc2ccc(-c3ccc(F)cc3)nn2)n1`, the binding response (% of control) was 100% (inactive).

With `CCCC[C@@H]1CN=C(N)N1CCc1cccc(F)c1`, the binding response (% of control) was 106% (inactive).

Turning to `COc1ccccc1N=Cc1c(O)c2ccccc2oc1=O`, the binding response (% of control) is 121% (inactive).

With `CNC[C@H](CC1CCCCC1)NC[C@H](NCCC1CCCC1)[C@H](C)O`, the binding response (% of control) is 102% (inactive).

For the molecule `Cc1noc(C)c1C(=O)OCC(=O)/C=C1\N(C)c2ccccc2C1(C)C`, the binding response (% of control) is 100% (inactive).

Take `Cc1ccc(NC(=O)CSc2nn3c(=O)c(C)nnc3s2)cc1Cl`: the binding response (% of control) was 88% (inactive).

For `CC(NCC(=O)Nc1cc(Cl)cc(Cl)c1)c1ccccc1` (configuration not stated), the binding response (% of control) is 100% (inactive).

As for `COc1ccc2c(c1)CCNC2Cc1ccc(OC)c(O)c1` (configuration not stated), the binding response (% of control) was 98% (inactive).

`CCOc1ccc(C(c2c(C)[nH][nH]c2=O)c2c(C)[nH][nH]c2=O)cc1OCC`: the binding response (% of control) is 152% (active).

Turning to `CCN1C(=O)N[C@@H](CCc2ccccc2)C(C(=O)OC)=C1C`, the binding response (% of control) was 101% (inactive).

As for `O=C(O)c1ccc2c(=O)n3c(nc2c1)/C(=C/c1ccc(OC(F)F)cc1OC(F)F)CC3`, the binding response (% of control) was 103% (inactive).

In the case of `COc1cc(NC(=O)CN2C(=O)NC(C)(c3ccc(OC(F)F)cc3)C2=O)cc(OC)c1OC` (configuration not stated), the binding response (% of control) is 100% (inactive).

In the case of `Cc1cc(=O)oc2cc(OCC(=O)N3CCN(c4ccc(F)cc4)CC3)c(Cl)cc12`, the binding response (% of control) is 101% (inactive).

As for `CCOC(=O)CNC(=O)CSc1nc2cccnc2n1CC`, the binding response (% of control) is 127% (active).

`O=C(Nc1ccc(S(=O)(=O)Nc2ccccn2)cc1)c1ccccc1`: the binding response (% of control) is 97% (inactive).

Consider `CC(=O)Nc1ccc(N2CCOCC2)c(C(=O)Nc2cccc(C)c2)c1`, for which the binding response (% of control) was 2% [inhibitor] (active).

In the case of `CCSc1nnc(SCC(=O)NNC(=O)c2ccccc2F)s1`, the binding response (% of control) is 101% (inactive).

Consider `CCc1ccc(NC(=O)Cn2nnc(C(=O)NCc3ccc4c(c3)OCO4)c2N)cc1`, for which the binding response (% of control) is 100% (inactive).

In the case of `CC(O)c1cccc(NC(=O)Cc2cccc3ccccc23)c1` (configuration not stated), the binding response (% of control) is 102% (inactive).

Turning to `C=CCN(CC=C)S(=O)(=O)c1ccc(C(=O)Nc2sc3c(c2C(N)=O)CCCCC3)cc1`, the binding response (% of control) was 66% [inhibitor] (active).

Take `Cc1cc(C)cc(NC(=S)NCCCN2CCOCC2)c1`: the binding response (% of control) was 117% (inactive).

Turning to `O=C(c1cccs1)N(Cc1cc2ccccc2[nH]c1=O)CC1CCCO1` (configuration not stated), the binding response (% of control) was 99% (inactive).

For the molecule `COc1cccc(N2CCN(c3ccc4nnc(CCC(=O)N5CCN(C)CC5)n4n3)CC2)c1`, the binding response (% of control) was 100% (inactive).

On to `Cc1ccc(CC2CC(=O)N(c3cc(C)ccc3C)C2=O)cc1` (configuration not stated), for which the binding response (% of control) is 101% (inactive).

Take `COc1ccccc1N1CCN(C(=O)c2ccc(S(=O)(=O)N3CCCCC3)cc2)CC1`: the binding response (% of control) was 102% (inactive).

With `CCCOc1ccc(C(=O)NCCc2ccccc2)cc1`, the binding response (% of control) is 97% (inactive).

Regarding `CN(Cc1ccccc1)C(=O)c1ccc(COc2ccccc2)cc1`, the binding response (% of control) was 109% (inactive).

Take `CN1CCC(CN)(N2CCN(c3ccccc3)CC2)CC1`: the binding response (% of control) is 106% (inactive).

Turning to `CCOC(=O)CC1(NC(=O)c2cc(COc3cncc(Cl)c3)on2)CCCCC1`, the binding response (% of control) is 103% (inactive).

Take `COc1ccc(C(=O)NCC(=O)N/N=C/c2ccc([N+](=O)[O-])s2)cc1OC`: the binding response (% of control) was 102% (inactive).

As to `Cc1ccc(-c2noc(C3CCCN(C(=O)c4cccc(Cl)c4)C3)n2)o1` (configuration not stated), the binding response (% of control) was 99% (inactive).

As to `CS(=O)(=O)Nc1ccc(C2=NN(S(C)(=O)=O)C(c3cccs3)C2)cc1` (configuration not stated), the binding response (% of control) is 10% [inhibitor] (active).

Consider `O=C(Nc1ccc2oc(-c3ccc4ccccc4c3)nc2c1)c1cccs1`, for which the binding response (% of control) is 121% (inactive).

Consider `COc1ccc(NC(=O)COc2ccc(C(=O)c3ccc(F)cc3)cc2)cc1S(N)(=O)=O`, for which the binding response (% of control) is 100% (inactive).

Consider `COc1cc2cc(C(=O)N/N=C/c3cccc(OC)c3OC)[nH]c2cc1OC`, for which the binding response (% of control) was 94% (inactive).

`COCCCNC(=S)N(CCN(C)C)Cc1cc2cc3c(cc2[nH]c1=O)OCCO3`: the binding response (% of control) was 101% (inactive).
